# Source: PubChem BioAssay
# Unmarked numbers belong to inactive results. Active and inactive are the calls of the source.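 The calls were made as follows, unless noted: active = mean inhibition over 43.08%, the solvent-only control mean plus 3 SD; inactive = the rest.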
# Assays:
# [1] = biological target: Nuclear receptor coactivator 3 (Homo sapiens) (UniProt Q9Y6Q9); assay: SRC3 coactivator transcriptional activity inhibitors, confirmation, cell-based, luminescence, quadruplicate (AID 588792); details: HEK293 GAL4-SRC3 luciferase reporter, at 3.6 µM, stronger effect = higher value;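 also: 0% = DMSO treated cells and 100% = gossypol at 36 µM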
# [2] = test system: transactivating tegument protein VP16 (Human herpesvirus 1), Gal4-VP16 luciferase reporter; assay: VP16 transactivation inhibitors, counter-screen for SRC3 inhibitor project, cell-based, luminescence, high throughput (AID 588794; in the data active = inhibition above about 30%); details: mammalian cells, VP16-driven luciferase reporter luminescence; at 3.6 µM; stronger effect = higher value
# [3] = biological target: Nuclear receptor coactivator 1 (Homo sapiens) (UniProt Q15788); assay: SRC1 coactivator transcriptional activity inhibitors, confirmation, cell-based, luminescence, quadruplicate (AID 588820;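 active = mean inhibition above 46.68%, the untreated control wells mean plus 3 SD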;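 also: 0% = DMSO wells and 100% = gossypol 36 µM treated wells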); details: HEK293 GAL4-SRC1 luciferase reporter, at 3.6 µM, stronger effect = higher value
# [4] = VP16 transactivation inhibitors, counter-screen for SRC1 inhibitor project, cell-based, luminescence, high throughput (AID 588824; in the data active = inhibition above about 25%); details: cell-based VP16 transactivation luciferase luminescence; at 3.6 µM; stronger effect = higher value
# Sequence of Nuclear receptor coactivator 3 (Homo sapiens) (Q9Y6Q9 whole entry, looked up, the tested form may be a part): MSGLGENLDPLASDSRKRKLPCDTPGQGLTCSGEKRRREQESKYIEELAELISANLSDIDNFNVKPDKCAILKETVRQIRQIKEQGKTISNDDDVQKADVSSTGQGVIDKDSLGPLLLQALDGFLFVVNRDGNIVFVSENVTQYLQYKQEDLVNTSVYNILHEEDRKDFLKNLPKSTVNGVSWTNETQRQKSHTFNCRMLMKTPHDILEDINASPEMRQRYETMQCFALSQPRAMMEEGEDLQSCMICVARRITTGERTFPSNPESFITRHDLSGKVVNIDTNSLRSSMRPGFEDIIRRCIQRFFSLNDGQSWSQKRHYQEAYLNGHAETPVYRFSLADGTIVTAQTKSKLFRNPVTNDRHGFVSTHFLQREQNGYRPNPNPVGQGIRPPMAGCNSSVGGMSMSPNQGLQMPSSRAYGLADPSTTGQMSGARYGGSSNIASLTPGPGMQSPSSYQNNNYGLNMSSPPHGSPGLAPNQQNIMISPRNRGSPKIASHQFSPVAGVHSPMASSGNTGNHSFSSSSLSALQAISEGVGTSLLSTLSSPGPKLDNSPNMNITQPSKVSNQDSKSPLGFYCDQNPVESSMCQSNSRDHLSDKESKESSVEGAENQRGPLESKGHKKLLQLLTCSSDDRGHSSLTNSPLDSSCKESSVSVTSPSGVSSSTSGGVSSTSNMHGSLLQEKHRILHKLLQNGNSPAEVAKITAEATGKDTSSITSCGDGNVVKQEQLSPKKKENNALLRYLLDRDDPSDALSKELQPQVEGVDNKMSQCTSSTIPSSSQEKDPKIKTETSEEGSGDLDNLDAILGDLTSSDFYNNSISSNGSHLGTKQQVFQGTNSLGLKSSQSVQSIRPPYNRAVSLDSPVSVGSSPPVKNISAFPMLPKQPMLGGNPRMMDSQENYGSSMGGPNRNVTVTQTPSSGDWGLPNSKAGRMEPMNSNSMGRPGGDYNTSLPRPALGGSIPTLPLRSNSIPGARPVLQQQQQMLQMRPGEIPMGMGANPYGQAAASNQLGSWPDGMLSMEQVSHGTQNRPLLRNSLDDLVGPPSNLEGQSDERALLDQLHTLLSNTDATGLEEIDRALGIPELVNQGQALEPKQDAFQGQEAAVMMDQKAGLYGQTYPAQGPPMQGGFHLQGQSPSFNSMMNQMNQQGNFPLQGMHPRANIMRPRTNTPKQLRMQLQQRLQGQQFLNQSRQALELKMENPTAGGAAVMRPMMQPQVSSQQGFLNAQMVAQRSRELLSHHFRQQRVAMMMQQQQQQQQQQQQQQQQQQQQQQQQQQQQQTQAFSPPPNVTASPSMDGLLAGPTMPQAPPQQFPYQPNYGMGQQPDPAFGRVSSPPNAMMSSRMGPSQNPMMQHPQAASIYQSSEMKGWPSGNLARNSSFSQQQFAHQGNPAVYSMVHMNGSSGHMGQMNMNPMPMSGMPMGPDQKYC
# Sequence of Nuclear receptor coactivator 1 (Homo sapiens) (Q15788 whole entry, looked up, the tested form may be a part): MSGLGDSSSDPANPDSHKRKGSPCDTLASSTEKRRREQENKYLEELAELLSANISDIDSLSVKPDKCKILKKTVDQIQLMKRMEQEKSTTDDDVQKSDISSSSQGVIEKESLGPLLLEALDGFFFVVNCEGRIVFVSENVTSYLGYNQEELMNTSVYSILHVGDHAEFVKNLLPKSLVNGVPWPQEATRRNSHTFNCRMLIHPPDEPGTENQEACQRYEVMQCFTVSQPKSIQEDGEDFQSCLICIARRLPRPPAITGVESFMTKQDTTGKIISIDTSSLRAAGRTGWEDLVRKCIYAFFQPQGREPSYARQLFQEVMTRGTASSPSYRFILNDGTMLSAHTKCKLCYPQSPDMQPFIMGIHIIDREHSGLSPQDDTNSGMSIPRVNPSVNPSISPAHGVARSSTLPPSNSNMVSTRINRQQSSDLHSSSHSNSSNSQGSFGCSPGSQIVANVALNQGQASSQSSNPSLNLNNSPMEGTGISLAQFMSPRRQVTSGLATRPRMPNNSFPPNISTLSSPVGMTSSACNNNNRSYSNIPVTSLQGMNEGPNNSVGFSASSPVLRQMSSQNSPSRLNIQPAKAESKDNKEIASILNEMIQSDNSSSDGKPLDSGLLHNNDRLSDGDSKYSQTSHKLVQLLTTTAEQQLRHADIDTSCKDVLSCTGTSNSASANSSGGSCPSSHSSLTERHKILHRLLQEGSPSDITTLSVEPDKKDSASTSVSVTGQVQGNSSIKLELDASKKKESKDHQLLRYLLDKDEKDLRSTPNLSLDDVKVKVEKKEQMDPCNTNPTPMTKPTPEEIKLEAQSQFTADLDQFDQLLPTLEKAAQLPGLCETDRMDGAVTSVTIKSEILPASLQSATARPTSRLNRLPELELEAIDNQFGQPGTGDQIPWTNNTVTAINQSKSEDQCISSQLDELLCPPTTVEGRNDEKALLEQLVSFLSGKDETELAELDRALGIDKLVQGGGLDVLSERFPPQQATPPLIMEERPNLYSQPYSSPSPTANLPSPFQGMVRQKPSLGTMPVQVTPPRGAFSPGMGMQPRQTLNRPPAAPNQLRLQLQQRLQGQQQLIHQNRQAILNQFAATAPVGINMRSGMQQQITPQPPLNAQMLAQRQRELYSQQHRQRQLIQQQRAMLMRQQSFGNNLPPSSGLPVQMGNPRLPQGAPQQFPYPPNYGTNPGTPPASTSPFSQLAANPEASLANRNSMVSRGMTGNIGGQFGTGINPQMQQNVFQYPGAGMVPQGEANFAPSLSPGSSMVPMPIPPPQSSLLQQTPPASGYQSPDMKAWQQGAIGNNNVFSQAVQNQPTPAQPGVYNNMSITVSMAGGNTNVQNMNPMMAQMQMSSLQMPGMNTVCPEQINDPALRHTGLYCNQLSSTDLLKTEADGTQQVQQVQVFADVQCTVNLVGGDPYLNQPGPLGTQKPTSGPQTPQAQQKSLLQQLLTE
Structure (SMILES),inhibition [1],inhibition [2],inhibition [3],inhibition [4]
CC(=C1C(=O)c2ccccc2C1=O)N1CCN(CCN=Cc2c(O)n(C)c(=O)n(C)c2=O)CC1,-8.5%,-5.29%,–,–
Cc1cccc(C)c1-n1nnnc1C(CCc1ccccc1)N1CCC(n2c(=O)[nH]c3ccccc32)CC1 (stereo not drawn),40.6%,49.2% (active),20.7%,51.8% (active)
O=c1[nH]c2ccccc2n1C1CCN(C(c2ccccc2OC(F)(F)F)c2nnnn2Cc2ccccc2)CC1 (stereo not drawn),-2.46%,2.54%,-29%,0.5%
C=C1C(=O)[C@@]23C[C@H]4[C@@H]5[C@@]6(C)CCC[C@@]57[C@@H]2[C@@H](O)[C@@H]1C[C@H]3[C@H]7N4C6,3.71%,22%,26.6%,20.9%
N#CC(C#N)=NNc1ccc(-n2ccc(C(F)(F)F)n2)cc1,49.1% (active),52.6% (active),40.7%,56.3% (active)
CCn1nc(/C=C/c2ccccc2)nc2c(=O)n(C)c(=O)nc1-2,39.2%,9.67%,–,–
CC(C)[C@H]1C(=O)O[C@H](C(C)C)C(=O)N(C)[C@@H](C(C)C)C(=O)O[C@H](C(C)C)C(=O)N(C)[C@@H](C(C)C)C(=O)O[C@H](C(C)C)C(=O)N1C,75% (active),86.1% (active),59.5% (active),84.9% (active)
O=c1[nH]c2ccccc2n1C1CCN(C(c2cc3ccccc3o2)c2nnnn2Cc2ccccc2)CC1 (stereo not drawn),59.9% (active),9.7%,-16%,11.7%
C=C1C(C)C2C(Cc3ccccc3)NC(=O)C23OC(=O)/C=C/C(O)CCCC(C)C/C=C/C3C1O (stereo not drawn),10.6%,22.1%,–,–
COC(=O)[C@@H]1[C@@H](C(=O)OC)C2(c3ccccc3-c3ccccc32)N(c2ccc(Cl)cc2)N1C#N,-0.96%,30.6% (active),–,–
Cc1ccc(N=C(/N=C(\N)N[N+](=O)[O-])Nc2ccc(C)cc2)cc1,-0.99%,1.74%,–,–
CCN(CCCl)c1cc(CN(C)C)cc(NC(=O)c2ccc(C(=O)Nc3cc(CN(C)C)cc(N(CC)CCCl)c3)cc2)c1,94.8% (active),92% (active),–,–
Cc1cc2c(C(C)C)c(O)c(O)c(C=O)c2c(O)c1-c1c(C)cc2c(C(C)C)c(O)c(O)c(C=O)c2c1O,5.58%,22.2%,–,–
Cc1c(C(=O)N2CCC3(CC2)OCCO3)sc2ncnc(N3CCN(c4ccccn4)CC3)c12,-7.87%,-13.2%,–,–
CCCCn1c(O)c(C(C)=Nc2ccc(C(=O)O)cc2)c(=O)[nH]c1=O,1.79%,12.1%,–,–
Cc1c2ccncc2c(C)c2c1[nH]c1ccccc12,24%,45.9% (active),25.6%,42.1% (active)
COC(=O)C1CN(C#N)N(c2ccc(Cl)cc2)C12c1ccccc1-c1ccccc12 (stereo not drawn),13.6%,33.5% (active),–,–
CCCCCCCn1c(=O)c(C(=O)Nc2cnccn2)c(O)c2ccccc21,-22.1%,-5.22%,–,–
COc1ccc(-n2nnnc2C(c2cccc3ccccc23)N2CCC(n3c(=O)[nH]c4ccccc43)CC2)cc1 (stereo not drawn),-24.1%,4.21%,–,–
N=c1c2c(n(Cc3ccc(Cl)cc3Cl)c3c1CCC3)CCCC2,43.5% (active),62.9% (active),41.2%,63.4% (active)
COC1=CC2C3Cc4ccc(OC)c(O)c4C2(CCN3C)CC1=O (stereo not drawn),7%,11.3%,–,–
O=c1[nH]c2ccccc2n1C1CCN(C(CCc2ccccc2)c2nnnn2-c2ccc3c(c2)OCCO3)CC1 (stereo not drawn),30.3%,48.9% (active),–,–
O=c1[nH]c2ccccc2n1C1CCN(C(c2nnnn2-c2ccc3c(c2)OCCO3)C2CC2)CC1 (stereo not drawn),25.1%,23.5%,-8.7%,22%
Cc1cc(C)n(-c2ccc(NN=C(C#N)C#N)cc2)n1,43.3% (active),61.8% (active),–,–
O=c1[nH]c2ccccc2n1C1CCN(C(c2cccs2)c2nnnn2Cc2ccccc2)CC1 (stereo not drawn),32.3%,36.7% (active),0.46%,32.5% (active)
O=c1[nH]c2ccccc2n1C1CCN(C(c2nnnn2Cc2ccccc2)C2CC2)CC1 (stereo not drawn),22.8%,20.9%,–,–
COc1cccc(C(c2nnnn2Cc2ccccc2)N2CCC(n3c(=O)[nH]c4ccccc43)CC2)c1OC (stereo not drawn),25.4%,8.5%,-25.2%,20.2%
CCn1c(O)c(C=NCCN2CCOCC2)c(=O)n(CC)c1=S,9.7%,7.94%,–,–
